An excerpt weighted towards active compounds, which were near 1.3% of everything screened.
PREPL inhibitor = human PREPL enzyme inhibition; recombinant PREPL, fluorescence polarization activity-based probe; Q4J6C6; actives 0.68% (n = 320,000); inhibition, % at 5.96 µM;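 further: 0% = enzyme with DMSO and 100% = wells lacking enzyme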
Target sequence (Q4J6C6 whole entry, looked up): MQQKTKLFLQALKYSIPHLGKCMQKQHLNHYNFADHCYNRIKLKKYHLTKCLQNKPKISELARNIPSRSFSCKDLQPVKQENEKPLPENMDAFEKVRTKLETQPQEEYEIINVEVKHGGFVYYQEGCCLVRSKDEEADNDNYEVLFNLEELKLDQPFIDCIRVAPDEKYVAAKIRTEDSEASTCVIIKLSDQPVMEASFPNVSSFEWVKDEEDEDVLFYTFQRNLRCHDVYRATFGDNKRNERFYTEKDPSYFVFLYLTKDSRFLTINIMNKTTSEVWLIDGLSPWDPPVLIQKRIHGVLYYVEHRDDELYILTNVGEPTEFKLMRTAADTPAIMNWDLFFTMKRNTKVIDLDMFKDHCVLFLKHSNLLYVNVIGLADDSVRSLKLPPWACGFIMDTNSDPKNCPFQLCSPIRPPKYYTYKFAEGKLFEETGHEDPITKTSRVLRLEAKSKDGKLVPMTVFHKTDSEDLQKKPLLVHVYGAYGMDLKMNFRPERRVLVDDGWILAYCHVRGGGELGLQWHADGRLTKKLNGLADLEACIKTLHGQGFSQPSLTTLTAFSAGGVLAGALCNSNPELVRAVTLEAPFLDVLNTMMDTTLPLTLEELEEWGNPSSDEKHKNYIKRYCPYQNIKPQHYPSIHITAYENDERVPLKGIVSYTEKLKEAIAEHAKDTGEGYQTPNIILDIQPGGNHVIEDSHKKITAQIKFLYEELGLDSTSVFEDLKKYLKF
LYPLA1 inh = blocks human lysophospholipase 1, a PME1 counter-screen; O75608; recombinant LYPLA1, FP-Rh probe fluorescence polarization; inhibition, % at 5.9 µM; actives 0.16% (n = 320,000); AID 2174;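 active means inhibition above the mean of all tested compounds plus 3 SD, set per campaign, cut at about 14% in these data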;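 further: inhibitors block serine hydrolase probe labeling of LYPLA1 so polarization falls; 0% = enzyme with DMSO and 100% = wells lacking LYPLA1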
LYPLA2 counter = counter-screen for PME1 inhibitors: inhibitors of human LYPLA2; O95372; recombinant LYPLA2, FP-Rh probe fluorescence polarization; inhibition, % at 5.9 µM; actives 0.38% (n = 320,000); AID 2177;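 active means inhibition above the screen-wide mean plus 3 SD, limit set per campaign, cut at about 26% in these data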;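 further: 0% = LYPLA2 with DMSO and 100% = wells lacking LYPLA2 enzyme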
Fam108B inh = Fam108B inhibition, counter-screen for RBBP9 inhibitors; recombinant Fam108B, FP-Rh probe fluorescence polarization; actives 0.33% (n = 300,000); AID 1947; inhibition, % at 9.51 µM;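 active means inhibition above the screen mean inhibition plus 3 SD, computed separately per campaign, cut at about 18% in these data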;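 further: inhibitors lower polarization as less probe binds the enzyme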
PME-1 inh = blocks human protein phosphatase methylesterase 1; recombinant PME-1, FP-Rh probe fluorescence polarization; inhibition, % at 5.9 µM; actives 0.53% (n = 320,000); AID 2130;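 active means inhibition above the campaign mean of all compounds plus 3 SD, cut at about 26% in these data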;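 further: competitive labeling of PME-1 active site by serine hydrolase directed probe; 0% = PME-1 with DMSO and 100% = wells lacking PME-1 enzyme; inhibitors block probe labeling so polarization falls and inhibition rises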
PREPL confirm = human PREPL inhibition, confirmation | AID 2803 | actives 67% (n = 2,000) | shares compounds with PREPL inhibitor | recombinant PREPL, fluorescence polarization activity probe | inhibition, % at 5.96 µM;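 further: 0% = protein with DMSO and 100% = wells lacking protein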
Numbers without * were called inactive; · = not tested or not shown. Unless noted, no stated cut-off is given here; in the data, active means inhibition above about 43%; inactive means the rest.

SMILES	PREPL inhibitor	LYPLA1 inh	LYPLA2 counter	Fam108B inh	PME-1 inh	PREPL confirm
CCOC(=O)c1sc(N/N=C/c2cc(Br)c(O)c(OC)c2)nc1C	44.0*	6.4	8.7	16.8	28.4*	47.8*
O=C(C1=C[C@@H](c2ccc3c(c2)OCO3)C[C@@H](OCCCCO)O1)N1CCN(Cc2ccc3c(c2)OCO3)CC1	49.7*	0.8	8.2	5.0	2.6	48.9*
S=C(Nc1ccc(Br)cc1Cl)N1CCN(c2ccccn2)CC1	-7.2	-3.1	-3.0	1.5	-4.6	·
COc1ccc(-n2nc3c(N4CCC(C(=O)NCC(C)c5ccccc5)CC4)nnc(C)c3c2C)cc1 (centres undefined)	49.7*	-0.4	-0.6	2.2	6.3	42.9
C#CCOCCOCCOCCNc1nc(N2CCN(C(=O)CCCCCCCCCCNC(=O)Cn3cc(CCCCCN)nn3)CC2)nc(N2CCN(C(=O)CCCCCCCCCCNC(=O)[C@H](CO)n3cc(CCCCCN)nn3)CC2)n1	67.6*	-0.1	2.1	3.4	3.0	60.0*
CCN(C(=O)CCN1C(=O)S/C(=C\c2ccccc2)C1=O)C1CCS(=O)(=O)C1 (centres undefined)	44.7*	-2.5	-5.1	2.4	1.6	37.2
C#CCOCCOCCOCCNc1nc(N2CCN(C(=O)CCCCCCCCCCNC(=O)[C@H](CCCCN)n3cc(CCO)nn3)CC2)nc(N2CCN(C(=O)CCCCCCCCCCNC(=O)[C@H](CCCN=C(N)N)n3cc(C[C@@H](C)CC)nn3)CC2)n1	56.3*	-6.5	-11.3	-8.4	-10.8	56.7*
O=C(CNC(=O)c1ccccc1F)OCCOc1cccc(Cl)c1	-8.7	-1.6	-0.2	-1.2	3.3	·
CC(/C=C/c1ccco1)=N\NC(=O)c1cccnc1	15.0	2.1	-4.5	1.2	0.6	·
CCOC(=O)c1sc(NCc2ccco2)c(-c2nc3ccccc3s2)c1N	45.0*	3.6	4.2	7.3	8.5	45.6*
C#CCOCCOCCOCCNc1nc(N2CCN(C(=O)CCCCCCCCCCNC(=O)[C@H](CCCCN)n3cc(C)nn3)CC2)nc(N2CCN(C(=O)CCCCCCCCCCNC(=O)[C@@H]([C@H](C)CC)n3cc(CCCCCN)nn3)CC2)n1	51.8*	-4.8	12.8	0.1	1.6	44.6*
COc1ccc(-n2nc3c(N4CCC(C(=O)NCc5ccccc5C)CC4)nnc(C)c3c2C)cc1	39.3	-3.2	1.3	1.4	-1.8	·
Cc1ccc(N2CC(C(=O)Nc3ccc4c(c3)OCO4)CC2=O)cc1C (centres undefined)	21.1	-2.6	-11.8	-1.0	-4.8	·
CCOC(=O)/C(C#N)=C\c1cc(C)n(-c2ccccc2)c1C	-4.5	-1.0	-0.5	-7.0	-1.6	·
Oc1ccc(C2=Nn3c(nnc3-c3ccco3)SC2)cc1O	43.8*	-3.2	9.7	16.0	-1.7	32.4
CC(C)c1ccc2[nH]c(O)c(N=NC(=O)c3cccc(S(=O)(=O)Nc4ccccc4Cl)c3)c2c1	17.6	-1.6	-6.1	9.7	8.5	·
Cc1ccc(C(=O)Oc2ccc(/C=C3\C(=N)N4N=C(N5CCOCC5)SC4=NC3=O)cc2)cc1	62.2*	-5.5	5.0	5.6	2.2	41.0
Cc1[nH]c2ccccc2c1/C=N/NS(=O)(=O)c1ccccc1	22.1	-6.5	-9.1	3.3	5.4	·
COc1ccc(-c2cn[nH]c2-c2ccc(OCc3ccccc3)cc2O)cc1OC	49.4*	-6.2	2.3	3.5	6.7	31.6
O=C(COC(=O)c1cccc([N+](=O)[O-])c1)Nc1ncc(Br)s1	15.2	·	·	·	·	·
NC(=O)CC(NC(=O)c1ccc(Br)cc1)c1ccc(N2CCCCCC2)c([N+](=O)[O-])c1 (centres undefined)	15.1	-6.2	-0.2	4.3	7.4	·
O=C(Nc1ccc2nc(-c3ccco3)c(-c3ccco3)nc2c1)N1CCN(c2ccccn2)CC1	73.6*	-6.4	-6.8	10.0	2.6	37.8
CCO[C@H]1OC(C(=O)N2CCN(Cc3ccc4c(c3)OCO4)CC2)=C[C@@H](c2csc3ccccc23)[C@@H]1CCCO	53.8*	0.4	5.3	-2.7	0.6	46.0*
Cc1ccc(NC(=O)COc2cccc(/C=C3\SC(=S)N(CCC(=O)O)C3=O)c2)cc1Cl	52.4*	-3.4	8.6	-5.3	32.5*	27.9
O=C(O)c1ccc(N/N=C/c2cc3ccccc3nc2Cl)cc1	7.0	4.9	6.5	4.9	-4.0	·
CC(C)Cn1c(C23CC4CC(CC(C4)C2)C3)n[nH]c1=S	12.5	3.8	0.6	-0.8	-11.0	·
CN(CC1COc2ccccc2O1)C(=O)c1ccc(Cl)c(S(=O)(=O)N2CCCCCC2)c1 (centres undefined)	22.7	-1.9	-1.8	·	4.8	·
Cc1ccc(NC2=CC(=O)C(=O)c3ccccc32)c(C)c1	47.0*	2.4	5.6	·	12.9	38.4
